Compounds with a hit are over-represented: about 1.2% of the library has one in this group of screens.
BioA inh: M. tuberculosis BioA enzyme inhibitors, primary screen, biochemical, plate reader, single point, HTS; 7,8-diaminopelargonic acid synthase BioA (Mycobacterium tuberculosis); purified M. tuberculosis BioA enzyme; inhibition, % at 9.99 µM; 360,000 compounds, 0.096% hits; in the data active = inhibition above about 40%
TcdB inh: TcdB glycohydrolase inhibitors, primary screen, biochemical, single point, plate reader | Toxin B (Clostridioides difficile), P18177 | TcdB glycohydrolase enzymatic assay | inhibition, % at 9.99 µM | 350,000 compounds, 0.24% hits | AID 652162, 2013; in the data active = inhibition above about 10%
FadD28 binding: inhibitors of FadD28 bisubstrate probe binding, primary screen, biochemical, fluorescence polarization, single point; Mycobacterium tuberculosis FadD28 fatty-acid-AMP ligase; inhibition, % at 12.5 µM; 360,000 compounds, 0.22% hits; AID 588549, 2011; in the data active = inhibition above about 8.5%, passing the limit was not always enough
PfHsp40 yeast: rescue of yeast from PfHsp40 toxicity, primary screen, S. cerevisiae, ATP luminescence; S. cerevisiae expressing PfHsp40, growth rescue; growth rescue, % at 12.5 µM; 340,000 compounds, 0.68% hits; AID 504582, 2011; in the data active = growth rescue above about 28%, passing the limit was not always enough;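 also: yeast W303a lacking pdr1 and pdr3 grown in galactose medium; growth measured after three days at 30 °C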
PrP UTR inh: inhibition of PrP 5' UTR reporter expression; cell-based PrP 5' UTR mRNA reporter, plate reader; inhibition, % (concentration not given with the values); 340,000 compounds, 0.35% hits; AID 488862, 2010; in the data active = inhibition above about 52%
Yp Topo-I inh: Yersinia pestis topoisomerase I inhibitors, primary screen, biochemical, cleavage product accumulation, plate reader, single point; activity, % at 10 µM; 360,000 compounds, 0.064% hits; Y. pestis Topo-I cleavage product accumulation; DNA topoisomerase I (Yersinia pestis CO92); AID 504884, 2011; in the data active = activity above about 50%, passing the limit was not always enough
A number is an active result; i = inactive; nt = no result given.

SMILES | BioA inh | TcdB inh | FadD28 binding | PfHsp40 yeast | PrP UTR inh | Yp Topo-I inh
Cc1ccccc1S(=O)(=O)N1CCCCN2[C@H](CO)[C@@H](c3ccc(-c4cncnc4)cc3)[C@@H]2C1 | i | i | nt | nt | nt | nt
CCCCCCNC(=O)CC(c1ccccc1)c1cc(Br)ccc1O (stereo not given) | i | nt | i | 40 | i | i
Cc1ccccc1-c1cc(-c2ccccc2O)on1 | i | nt | i | 32 | nt | i
Cc1ccccc1-n1ncc2c1CC(C)(C)CC2NC(=O)CCC1=NNC(=O)CC1 (stereo not given) | i | i | i | i | i | i
COc1ccccc1C(=O)Nc1ccc2c(c1)C(=O)N(C)C[C@H](OC)[C@H](C)CN(C(C)=O)[C@H](C)CO2 | i | i | nt | nt | nt | nt
COc1ccc(-c2cn(CC(=O)N3CCN(C)CC3)nn2)cc1OC | i | i | nt | nt | nt | nt
N=C1c2ccccc2CN1NC(=O)CC12CC3CC(CC(C3)C1)C2 | nt | i | 21.9 | i | i | i
Cc1ccsc1C(=O)N1CCCC(CCC(=O)NCc2ccccc2F)C1 (stereo not given) | nt | i | i | 37 | i | i
CO[C@H]1CN(C)C(=O)c2ccc(NC(=O)NC(C)C)cc2OC[C@H](C)N(CC2CC2)C[C@H]1C | i | nt | nt | nt | nt | nt
CNC(=O)C[C@H]1CC[C@H]2[C@@H](COC[C@H](O)CN2Cc2ccc(Cl)c(Cl)c2)O1 | i | i | nt | nt | nt | nt
O=C1C=CC(=O)N1c1ccc(Nc2ccccc2)cc1 | i | i | i | 235.8 | i | i
Cc1ccc(-n2c(SCC(=O)O)nc3c(sc(=S)n3-c3ccc(C)c(C)c3)c2=O)cc1 | i | 30 | i | i | i | i
Nn1c(SCCOc2ccc(Cl)cc2)nnc1-c1cccnc1 | nt | nt | i | i | i | i
COC(=O)[C@]1(Cc2ccccc2)N[C@H](CN(C)S(=O)(=O)c2ccc(-c3ccccc3)cc2)[C@@H]2C(=O)N(C)C(=O)[C@@H]21 | i | i | 11.1 | i | i | i
CN1C(=O)c2cc(NC(=O)C3CCCCC3)ccc2OC[C@@H]2O[C@@H](CC(=O)NCC3CCCCC3)CC[C@H]21 | nt | i | nt | nt | nt | nt
O=C(Cc1ccc(NC(=O)C2CCN(C(=O)c3ccccc3)CC2)cc1)Nc1ccc(C(=O)N2CCOCC2)cc1 | i | i | i | i | i | i
CN1C(=O)c2cc(NS(=O)(=O)c3ccc(F)cc3)ccc2OC[C@H]2O[C@H](CC(=O)NCC(F)(F)F)CC[C@@H]21 | i | i | nt | nt | nt | nt
O=C(c1ccc(N2CCN(C(=O)c3ccccc3Br)CC2)cc1)c1cccc(F)c1 | i | i | i | 34 | i | i
Cc1ccc(C)c2sc(NC(=O)c3ccc(N4C(=O)CCC4=O)cc3)nc12 | i | 23 | i | i | i | i
COC(=O)c1ccc(C2C(Oc3ccc(OC)cc3)C(=O)N2CCc2ccc(F)cc2)cc1 (stereo not given) | nt | nt | i | i | i | 66.9
Cc1ccc(S(=O)(=O)N[C@H]2CC[C@H](CCn3cc(C4CCCCC4)nn3)O[C@@H]2CO)cc1 | i | i | nt | nt | nt | nt
O=C(C[C@@H]1CC[C@H]2[C@@H](COC[C@H](O)CN2C(=O)Nc2cc(Cl)cc(Cl)c2)O1)NCC1CC1 | i | i | nt | nt | nt | nt
C=C(C)COc1ccc(-c2[nH]ncc2-c2ccc(OC)cc2)c(O)c1 | nt | i | i | 92 | i | i
Oc1cccc(/C=N/N(Cc2ccccc2)c2ccccc2)c1 | nt | i | i | 345 | i | i
CC=Cc1ccc2n(c1=O)C[C@@H]1[C@@H](CO)[C@H](C(=O)NCc3ccccn3)[C@H]2N1CCC (mixture of isomers) | i | i | nt | nt | nt | nt
Cc1[nH]c2ccc(C(=O)NC3CCCC3)cc2c1C | i | i | i | 28.8 | i | i
Cc1ccc(S(=O)(=O)N(C)C[C@@H]2Oc3ncc(-c4ccccc4)cc3C(=O)N([C@H](C)CO)C[C@H]2C)cc1 | i | i | nt | nt | nt | nt
N/C(=N\OC(=O)c1ccc(Cl)cc1)c1ccn[nH]1 | i | i | i | 34 | i | i
CC(C)NC(=O)NCC[C@@H]1CC[C@H](NC(=O)CCN2CCCCC2)[C@H](CO)O1 | i | i | nt | nt | nt | nt
Cc1ccc(S(=O)(=O)NC[C@@H]2CC[C@@H]3[C@@H](CN3Cc3cc(F)ccc3F)O2)cc1 | nt | i | nt | nt | nt | nt

Source: PubChem BioAssay (Broad Institute)
